The list is not random: actives were taken first. Their share in the collection is about 4.4%.
D1 ag – Allosteric Agonists of the Human D1 Dopamine Receptor: qHTS. activation, % at 2 µM. AID 504660, 2011. 360,000 compounds, 1% hits. HEK293 T-REx D1 cells, calcium flux, agonist mode; also: 0% is about no effect
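Agonism was scored from calcium flux recorded over 180 s (1 read/s) after pintool compound addition, following a 10-cycle baseline. Cells were inducible force-coupled HEK293 TREx D1, plated overnight at 30 C and loaded with no-wash calcium dye.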
USP1-UAF1 inh – Inhibitors of USP1/UAF1: Primary Screen | Ubiquitin carboxyl-terminal hydrolase 1 (Homo sapiens), O94782 | recombinant USP1/UAF1, Ub-Rhodamine cleavage fluorescence | Potency, µM (highest dose often 57.1 µM), without a hit: top-dose activity change, negative = inhibition, most hits filed as inhibitors | 390,000 compounds, 0.23% hits; active = well fitted inhibition curve with a large enough effect; inconclusive = small, poorly fitted or top-dose-only effect; inactive = no such curve, though single readings can be large or run the other way; also: potency is read from the fitted curve at half-maximal effect; % is scaled to controls: 0 for no effect and ±100 for the full control effect; nearly all actives have a fitted effect of over 60% in size
Target sequence (O94782 whole entry, looked up): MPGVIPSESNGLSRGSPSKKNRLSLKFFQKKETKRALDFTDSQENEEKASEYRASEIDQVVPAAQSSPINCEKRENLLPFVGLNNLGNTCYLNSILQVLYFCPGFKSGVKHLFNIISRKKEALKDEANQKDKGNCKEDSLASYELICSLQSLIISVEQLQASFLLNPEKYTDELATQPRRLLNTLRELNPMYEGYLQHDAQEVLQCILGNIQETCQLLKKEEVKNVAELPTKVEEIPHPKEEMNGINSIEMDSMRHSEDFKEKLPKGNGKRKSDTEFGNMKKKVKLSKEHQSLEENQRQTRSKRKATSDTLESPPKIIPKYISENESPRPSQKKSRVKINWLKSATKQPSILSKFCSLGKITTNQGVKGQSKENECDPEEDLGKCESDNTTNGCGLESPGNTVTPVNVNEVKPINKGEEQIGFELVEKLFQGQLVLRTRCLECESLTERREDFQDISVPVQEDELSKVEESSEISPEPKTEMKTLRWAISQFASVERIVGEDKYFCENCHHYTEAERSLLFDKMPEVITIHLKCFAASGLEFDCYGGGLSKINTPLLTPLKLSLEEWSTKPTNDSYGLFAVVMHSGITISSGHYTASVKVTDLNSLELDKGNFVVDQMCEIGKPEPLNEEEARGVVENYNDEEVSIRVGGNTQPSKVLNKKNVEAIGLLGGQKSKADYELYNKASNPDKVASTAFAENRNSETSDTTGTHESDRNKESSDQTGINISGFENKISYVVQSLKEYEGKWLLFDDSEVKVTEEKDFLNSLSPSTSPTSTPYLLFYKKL
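USP1/UAF1 complex (1 nM) preincubated 15 min at room temperature with compound, then Ub-Rho substrate (150 nM final) added. Kinetic fluorescence at 480/540 nm over 6 reads at 60 s intervals; 50 mM HEPES pH 7.8, 0.5 mM EDTA, 0.1 mg/ml BSA, 1 mM TCEP, 0.01% Tween-20.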
D1 antag – Antagonist of Human D 1 Dopamine Receptor: qHTS. HEK293 TREx D1 cells, calcium flux, dopamine EC80; hits give low values. activity change, negative = inhibition, % at 10 µM. D(1A) dopamine receptor (Homo sapiens), P21728. AID 504652, 2011. 360,000 compounds, 3.2% hits; in the data active = activity change below about -30%; also: % is scaled to controls: 0 for no effect and ±100 for the full control effect
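Tetracycline-induced HEK293 T-REx cells with force-coupled D1 receptor were loaded with a no-wash calcium dye. Compound was added after a 10 s baseline and read kinetically for 180 s; EC80 dopamine was then added and calcium flux followed another 180 s.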
TRHR agonist – qHTS for Small Molecule Agonists and Allosteric Enhancers of Human TRH Receptor: Primary Screen for Agonists; Thyrotropin-releasing hormone receptor (Homo sapiens), P34981; TRHR cells, calcium flux fluo-8, FDSS agonist mode; activation, % at 2 µM; 360,000 compounds, 0.18% hits; AID 493084, 2011; also: 0% is about no effect
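Fluo-8-loaded TRHR cells; 10 s baseline, compound added, kinetic Ca2+ fluorescence read 1/s, agonist mode.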
D1 PAM – Potentiators of Human D1 Dopamine Receptor: qHTS. D(1A) dopamine receptor (Homo sapiens), P21728. HEK293 TREx D1 cells, calcium flux, dopamine EC20 potentiation. potentiation, % at 10 µM. 360,000 compounds, 0.036% hits. AID 504651, 2011; in the data active = potentiation above about 30%; also: 0% is about no effect
TRHR enhancer – qHTS for Small Molecule Agonists and Allosteric Enhancers of Human TRH Receptor: Primary Screen for Enhancers; AID 493056, 2011; TRHR cells, fluo-8 calcium fluorescence, EC20 TRH enhancement; enhancement, % at 2 µM; 360,000 compounds, 0.66% hits; Thyrotropin-releasing hormone receptor (Homo sapiens), P34981; in the data active = enhancement above about 30%; also: 0% is about no effect
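TRHR-expressing cells loaded with fluo-8 calcium dye were read kinetically (ex 480/em 530) during compound addition, then stimulated with an EC20 of TRH (10 nM final). Enhancement of the Gq-mediated intracellular calcium response was scored.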
* = called active by the depositor; u = inconclusive; x = no result shown; ! = repeats disagree. Rule as the data show it, unless noted: active = activation above about 30%; inactive = the rest.

SMILES | D1 ag | USP1-UAF1 inh | D1 antag | TRHR agonist | D1 PAM | TRHR enhancer
CCN1CCN(c2ccc(S(=O)(=O)N3CCCCC3)cc2NC(=O)COc2cc(C)ccc2Cl)CC1 | 11.3 | -22.0% | 7.7 | 0.5 | 2.2 | 4.2
COc1ccccc1N1CCN(CC(O)COc2ccc(C)c(C)c2)CC1 (centres undefined) | 9.1 | -3.8% | -22.0 | -0.9 | -0.9 | -0.2
Cc1ccc(-c2onc(C)c2C)cc1S(=O)(=O)Nc1cccc(Cl)c1C | 2.4 | -15.9% | -39.1* | 0.1 | -6.0 | 1.3
Cc1cccc(OC2CCN(Cc3c(C(=O)N4CCCC4)nc4ccccn34)CC2)c1 | 6.8 | -7.4% | -44.2* | 1.0 | -0.8 | -4.7
O=C1/C(=C/c2ccc([N+](=O)[O-])cc2)Oc2cc(O)ccc21 | 16.0 | -26.4% | -6.9 | 7.6 | -3.7 | -2.7
Cn1c(=O)oc2cc(S(=O)(=O)N3CCC(C(=O)N4CCN(c5cccc(Cl)c5)CC4)CC3)ccc21 | 18.9 | -0.6% | -31.2* | -1.6 | -3.9 | -0.1
O=Nc1c(O)n(Cc2cccc(C(F)(F)F)c2)c2ccccc12 | 68.9* | -26.8% | 51.9 | -0.3 | 23.0 | 4.7
Cc1cc2c(s1)c1cnn(Cc3ccc(-c4ccccc4)cc3)c(=O)c1n2C | 3.3 | x | 1.0 | 0.3 | -3.6 | 1.0
CCOc1ccccc1C(=O)NCc1ccc2c(c1)CCN2C(=O)c1ccccc1 | 4.7 | -14.2% | -37.9* | -0.8 | -4.0 | -6.2
Cc1ccc(Cl)cc1N1CCN(C(=O)Cn2ncc3c4ccccc4n(C)c3c2=O)CC1 | 0.1 | 3.4% | -32.8* | -0.2 | -2.6 | -1.8
COc1ccc(C(=O)NCCS(=O)(=O)NCc2ccc(F)cc2)cc1 | 2.1 | -12.0% | -31.4* | -0.2 | -4.8 | -0.3
COc1ccc(CNc2n[nH]c(-c3ccco3)n2)cc1OC | 0.8 | -22.6% | -11.6 | -0.8 | -0.9 | -3.2
COc1ccc(NCc2cc3cc4c(cc3n(CC(=O)Nc3ccc(C)cc3C)c2=O)OCO4)cc1 | 1.5 | u | 9.1 | 2.2 | 0.1 | -4.2
CN=C(C)c1c(O)c2ccccc2oc1=O | 2.2 | -11.5% | 2.9 | 0.3 | -1.1 | -4.9
COc1ccc(C(CCN2CCN(c3ccccc3)CC2)c2c(OC)cc(OC)c3c(-c4ccccc4)cc(=O)oc23)cc1 (centres undefined) | 3.9 | -28.5% | -41.6* | 0.3 | -9.1 | 0.6
Cc1c(Cl)cccc1NC(=O)CSc1ncc(S(=O)(=O)c2ccc(C(C)C)cc2)c(=O)[nH]1 | 16.0 | -20.4% | 3.1 | 0.3 | -3.9 | -6.6
CC(C)c1ccccc1NC(=O)C(Cc1c[nH]c2ccccc12)NC(=O)OC(C)(C)C (centres undefined) | 2.1 | -14.3% | 10.0 | -1.4 | -3.6 | 19.3
Brc1ccc(CNc2ccc3ncccc3c2)cc1 | 14.3 | u | -40.5* | -1.8 | -6.6 | 1.9
Cc1nn(Cc2ccccc2)c2sc(C(=O)N3CCN(Cc4ccc5c(c4)OCO5)CC3)cc12 | 1.6 | -1.8% | -31.0* | 0.3 | -12.9 | 0.5
CC(=O)C1=C(O)C(=O)N(Cc2ccco2)C1c1ccccc1F (centres undefined) | 6.8 | -11.0% | 2.0 | -1.8 | 4.3 | -4.8
CC1=C(c2ccc(C)c(C)c2)S(=O)(=O)N=C1N1CCC(C(=O)NC(C)Cc2ccco2)CC1 (centres undefined) | 0.4 | -10.4% | -32.2* | -0.1 | -2.0 | 23.1
COc1ccc(CNC(=O)CN2C(=O)CC(c3ccc(C)c(C)c3)=Nc3ccccc32)cc1 | 4.3 | -12.5% | 4.7 | 0.3 | -3.6 | 2.3
Cc1ccc(NC(=O)Cc2coc3ccc(C(C)C)cc23)cc1Cl | 38.5* | -22.8% | -2.1 | -1.3 | 0.3 | 2.9
CN(C)c1ccc(C(=O)/C=C/c2ccccc2)cc1 | 1.9 | -6.7% | -6.3 | -0.5 | -4.2 | -3.8
Cc1cccc(Cl)c1NC(=S)NN | 3.4 | -6.8% | -42.1* | 0.2 | 3.9 | 6.3
SMILES | D1 ag | USP1-UAF1 inh | D1 antag | TRHR agonist | D1 PAM | TRHR enhancer
CN1CCN(C(=O)c2ccccc2-c2nc(-c3ccc(Cl)cc3)no2)CC1 | -1.9 | 0.6% | -13.8 | 0.2 | -1.8 | 1.9
O=C(CSc1cccc[n+]1[O-])N1CCCCCC1 | 2.5 | -5.6% | -33.9* | 0.8 | 0.8 | 0.2
COc1ccc(CCN2CC(C(=O)OCC(=O)N(C)Cc3ccccc3)CC2=O)cc1OC (centres undefined) | 2.4 | -1.4% | -34.6* | 0.3 | -8.4 | 10.1
Cc1ccc(NC(=O)Cc2ncon2)cc1Cl | 1.0 | -9.4% | -44.8* | 0.8 | -2.9 | 0.3
COCCn1c(-c2ccc(Br)cc2)nc2oc3cc(OC)ccc3c(=O)c2c1=O | -0.3 | -17.7% | -44.6* | -2.3 | 0.2 | -4.3
Cc1ccc(C)c(N2CCN(c3nc4ccccc4c(=O)n3-c3ccc(Cl)cc3)CC2)c1 | 0.6 | -10.8% | -56.2* | 0.9 | 1.8 | -4.3
Cc1c(C(=O)Nc2cccc(-c3nc4ccccc4s3)c2)oc2ccccc12 | -0.2 | -12.1% | -3.0 | -0.8 | 0.3 | 7.7
Cc1c(O)ccc(-c2n[nH]c(C(=O)O)c2-c2nc3ccccc3s2)c1O | 3.9 | -19.3% | -4.8 | 0.7 | -5.4 | -3.9
CC(=O)c1cccc(Nc2nc(N3CCOCC3)nc(N3CCOCC3)n2)c1 | 3.0 | -12.9% | -5.9 | -0.9 | 1.4 | -7.6
Cc1ccc(-c2onc(C)c2C)cc1S(=O)(=O)NCc1ccc(N(C)C)cc1 | 3.9 | -18.2% | -31.8* | -0.6 | -5.2 | -2.1
CC(C)(C)C(=O)N1CCN(c2nc3ccc(Cl)cc3s2)CC1 | 2.9 | -12.3% | -43.3* | -0.3 | -3.2 | 0.9
CCOC(=O)c1c(Nc2ccc(C)cc2)nnc(-c2ccccc2)c1-c1ccccc1 | -0.6 | -27.7% | 11.5 | -0.2 | 0.5 | -9.4
COc1cc(OC)c(NC(=O)C(C)n2nc(-c3ccc(C)c(C)c3)ccc2=O)cc1Cl (centres undefined) | 4.1 | -17.8% | -4.0 | 0.2 | 1.4 | -0.5
CCN(CC)CCNC(=O)c1[nH]c2ccc(OCc3ccccc3)cc2c1C | 126.2* | -6.8% | -64.0* | 11.2 | -7.0 | -1.9
O=C(NCc1ccccc1)c1ccco1 | -2.3 | 7.1% | 17.3 | 0.2 | -3.9 | -2.1
COc1ccc(-c2csc(/C(C#N)=C/Nc3ccc4c(c3)OCCO4)n2)cc1 | 2.8 | -1.3% | 6.6 | -0.2 | 0.8 | 25.8
O=C(Nc1ccccc1Cl)[C@H](CSCc1ccccc1)N1Cc2ccccc2C1=O | 11.7 | u | -16.8 | 0.8 | -5.0 | -7.6
COc1ccc(NC(=S)Nc2ccccc2C(F)(F)F)cc1 | -1.2 | -19.4% | x | 0.4 | -4.4 | 11.8

Compound activity as filed in PubChem.
